Sampled rows, rich in hits. Any-hit rate of the full collection: about 2.4%.
APE1 inh: inhibitors of human APE1 endonuclease; P27695; recombinant APE1, TAMRA/BHQ-2 abasic DNA cleavage fluorescence; Potency, µM (doses to about 65.8 µM), for the others: at the highest dose activity change, negative = inhibition, usual class: inhibitors; 0.35% of 350,000 active; AID 2517;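 also: plate controls were vehicle for no effect and reference inhibitor for full effect; nearly all actives have a fitted effect of over 55% in size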
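Step 1: APE1 (0.75 nM) with compound, 15 min RT. Step 2: add 50 nM fluorophore/quencher THF duplex. Step 3: three fluorescence reads 60 s apart (525/598 nm); read 3 minus read 1 = reaction progress.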
GLS inhibitor: glutaminase GLS (human) inhibition | O94925 | GLS enzymatic activity, qHTS titration | Potency, µM (highest dose often 45.5 µM), inactives show at the highest dose activity change, negative = inhibition, most hits filed as inhibitors | 0.21% of 410,000 active; also: % is scaled to controls: 0 for no effect and ±100 for the full control effect
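Assay buffer: 45 mM KH2PO4 pH 8.2, 0.02% Tween-20. hKGA acts on L-glutamine (1 mM solution added); product glutamate is reported by an oxidase/peroxidase Amplex Red coupling, with fluorescence taken at baseline and 30 min.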
POLH inh: DNA polymerase eta (human) inhibition; Q9Y253; recombinant Pol eta, fluorescent DNA replication assay; Potency, µM (doses to about 114 µM), inactives show top-dose activity change, negative = inhibition, most hits filed as inhibitors; 1.2% of 390,000 active; also: % is scaled to controls: 0 for no effect and ±100 for the full control effect
Target sequence (Q9Y253 whole entry, looked up): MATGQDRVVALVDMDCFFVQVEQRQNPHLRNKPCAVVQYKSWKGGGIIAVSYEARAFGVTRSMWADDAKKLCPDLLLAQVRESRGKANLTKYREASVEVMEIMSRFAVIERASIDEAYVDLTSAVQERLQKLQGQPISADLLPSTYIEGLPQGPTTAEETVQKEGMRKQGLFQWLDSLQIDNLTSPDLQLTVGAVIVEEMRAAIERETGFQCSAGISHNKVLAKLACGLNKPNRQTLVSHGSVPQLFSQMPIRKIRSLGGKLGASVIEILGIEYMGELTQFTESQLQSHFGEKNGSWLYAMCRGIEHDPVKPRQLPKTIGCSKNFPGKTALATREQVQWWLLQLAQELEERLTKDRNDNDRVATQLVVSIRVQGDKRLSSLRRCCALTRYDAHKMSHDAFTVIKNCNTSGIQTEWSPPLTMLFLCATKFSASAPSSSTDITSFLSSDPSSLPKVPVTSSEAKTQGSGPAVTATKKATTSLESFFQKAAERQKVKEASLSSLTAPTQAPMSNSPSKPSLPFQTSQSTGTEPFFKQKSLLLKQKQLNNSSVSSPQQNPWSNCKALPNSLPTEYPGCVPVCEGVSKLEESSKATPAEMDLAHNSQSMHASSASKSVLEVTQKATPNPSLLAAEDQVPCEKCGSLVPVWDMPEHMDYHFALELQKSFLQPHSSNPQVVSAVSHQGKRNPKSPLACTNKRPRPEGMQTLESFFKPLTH
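Pol eta at 10 nM preincubated with compounds 15 min at room temperature; reaction started with fluorescent substrate (50 nM final) and read kinetically at 0 and 10 min.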
POLB inh: DNA polymerase beta (human) inhibition; Pol beta primer extension/strand displacement, fluorescence kinetic; Potency, µM (doses to about 114 µM), for the others: at the highest dose activity change, negative = inhibition, most hits filed as inhibitors; 1.3% of 340,000 active; also: % is scaled to controls: 0 for no effect and ±100 for the full control effect
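Homogeneous kinetic assay of primer extension and strand displacement by 10 nM Pol beta, preincubated 15 min at room temperature with compound before 50 nM substrate (final) was added. Read at 0 and 10 min; four-parameter Hill fit.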
Pol kappa inh: inhibitors of human DNA polymerase kappa | purified Pol kappa, fluorescent DNA synthesis assay, 10 min | Potency, µM (titrated, usually from 107 µM), without a hit: at the top dose activity, negative = inhibition, most hits filed as inhibitors | AID 588579 | 0.53% of 400,000 active; also: % is scaled to controls: 0 for no effect and ±100 for the full control effect
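Inhibition of 10 nM Pol kappa is measured by a fluorescent read-out at 0 and 10 min following addition of 50 nM substrate (final), with a 15-min room-temperature compound preincubation.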
Pol iota inh: inhibitors of human DNA polymerase iota; Q9UNA4; Pol iota fluorescent replication assay, 10 min; Potency, µM (top dose mostly 115 µM), for inactives: at the highest dose activity, negative = inhibition, actives largely listed as inhibitors; 1% of 390,000 active; AID 588590
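Pol iota at 10 nM preincubated 15 min with compounds at room temperature; reaction started with fluorescent substrate, 50 nM final. Fluorescence read kinetically at 0 and 10 min; buffer-only wells as negative control.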
* hit, by the source's call; [ ] = another dose, or the depositor's remark. Calls follow the shape of the dose curve; as a rule, active = well fitted curve in the direction sought with a large enough effect; inconclusive = small, poorly fitted or top-dose-only effect, or another doubt; inactive = no such curve, though single readings can be large; an effect the other way counts as inactive or inconclusive. Potency is read from the fitted curve at half-maximal effect.

For O=C(O)/C(=C\c1ccco1)NC(=O)c1cccc2ccccc12 the results were APE1 inh 0.4%, GLS inhibitor -14.2%, POLH inh 50.1µM*, POLB inh -1.3%, Pol kappa inh 50.1µM* and Pol iota inh inconclusive.
CC1CCCC(NC(=O)COC(=O)/C=C/c2ccco2)C1C (stereo unspecified) was read as APE1 inh inconclusive, GLS inhibitor -6.7%, POLH inh -3.2%, Pol kappa inh -26.3% and Pol iota inh 70.8µM*.
Screening CN(C)c1ccc(N=Nc2ccccc2C(=O)O)cc1 returned Pol kappa inh -19.1% and Pol iota inh -2.6%.
For Cc1noc(C)c1COc1ccccc1C(=O)N(C)Cc1ccc(C(C)(C)C)cc1 the results were APE1 inh -19.5%, GLS inhibitor -1.8%, POLH inh -16.9%, Pol kappa inh -13.8% and Pol iota inh inconclusive.
Screening CCn1ncc(/C=N\NC(=O)COc2cc(C)cc(C)c2)c1C returned APE1 inh 22.0%, GLS inhibitor 8.5%, POLH inh -15.8%, POLB inh inconclusive, Pol kappa inh 10.6% and Pol iota inh 28.1%.
`Cc1cc(C)c2c(N)c(C(=O)Nc3ncc(C)s3)sc2n1` gave APE1 inh 0.9%, GLS inhibitor -10.6%, POLH inh -16.4%, POLB inh 44.7µM*, Pol kappa inh -24.8% and Pol iota inh -10.7%.
Cc1cc(C(=O)OCC(=O)NC2CCS(=O)(=O)C2)c2ccccc2n1 (stereo unspecified) was read as APE1 inh 3.2%, GLS inhibitor -8.2%, POLH inh -20.8%, POLB inh 2.4%, Pol kappa inh 4.7% and Pol iota inh 158.5%.
Screening COc1ccc(NC(=O)c2c(NCc3cccs3)sc3c2CCCC3)cc1 returned GLS inhibitor -4.2%, POLH inh -1.4%, POLB inh -13.5%, Pol kappa inh -10.2%[60.1 µM] and Pol iota inh 5.2%.
`COc1ccc(C(=O)COC(=O)CNC(=O)C2CCCCC2)c(OC)c1` gave APE1 inh -10.3%, GLS inhibitor -2.6%, POLH inh inconclusive, POLB inh 22.4µM*, Pol kappa inh -24.5% and Pol iota inh inconclusive.
COC1=C/C(=C/c2c(N)n3nc(CC(=O)N4CCCCC4)sc3nc2=O)C=CC1=O was read as APE1 inh -24.4%, GLS inhibitor inconclusive, POLH inh 50.1µM*, POLB inh -1.9%, Pol kappa inh inconclusive and Pol iota inh inconclusive.
O=C(COC(=O)c1cc(-c2ccccc2Cl)nc2ccccc12)Nc1ncc(C(F)(F)F)cc1Cl was read as APE1 inh inconclusive, GLS inhibitor 16.9%, POLH inh inconclusive, POLB inh 31.6µM*, Pol kappa inh inconclusive and Pol iota inh inconclusive.
Screening CCOC(=O)C1=C(CC)Nc2ccccc2N=C1NC(=O)c1ccc(S(=O)(=O)N(C)C)cc1 returned APE1 inh 4.8%, GLS inhibitor inconclusive, POLH inh -8.2%, POLB inh -1.0%, Pol kappa inh -10.7% and Pol iota inh inconclusive.
Cc1ccccc1-c1nn(-c2ccc(F)cc2F)cc1CNCCCN(C)C was read as APE1 inh 2.4%, GLS inhibitor 10µM*, POLH inh -3.0%, POLB inh 36.8%, Pol kappa inh -6.2% and Pol iota inh 28.4%.
For O=C(Cn1ncc(Cl)c(Cl)c1=O)N1CCOCC1 the results were APE1 inh -3.5%, GLS inhibitor 0.0%, POLH inh -18.2%, POLB inh 1.3%, Pol kappa inh -6.7% and Pol iota inh 43.1%.
`COc1cccc(N2[C@@H](CC(C)=O)c3ccc(/C=C/C(C)=O)cc3S2(=O)=O)c1` gave GLS inhibitor 3.3%, POLH inh inconclusive, Pol kappa inh -3.6% and Pol iota inh 20µM*.
`CCC(=O)OCCn1c(=O)c2cc3c(=O)n(CCOC(=O)CC)c(=O)c3cc2c1=O` gave APE1 inh -9.6%, GLS inhibitor -4.0%, POLH inh -8.8%, POLB inh -18.6%, Pol kappa inh 4.7% and Pol iota inh 13.4%.
Cc1ccc(Cl)cc1NC(=O)Cn1c(=O)n(CCC(=O)NCc2ccc3c(c2)OCO3)c(=O)c2sccc21 was read as GLS inhibitor 4.3%, POLH inh -25.1%, POLB inh 14.1µM*, Pol kappa inh -11.9% and Pol iota inh -14.2%.
`CCN(Cc1cccc(S(=O)(=O)O)c1)c1ccc(C(=C2C=CC(=[N+](CC)Cc3cccc(S(=O)(=O)O)c3)C=C2)c2ccccc2S(=O)(=O)[O-])cc1` gave Pol kappa inh 7.94µM* and Pol iota inh inconclusive.
For N#C/C(=C\c1ccc(N2CCOCC2)o1)C(=O)NCC1CCCO1 (stereo unspecified) the results were APE1 inh 10.6%, GLS inhibitor 34.9%, POLH inh -22.0%, POLB inh inconclusive, Pol kappa inh -13.6% and Pol iota inh 7.3%.
Screening CCS(=O)(=O)c1ccc(C=NNc2nc3ccccc3o2)cc1 returned GLS inhibitor 4.2%, POLH inh -8.3%, Pol kappa inh -9.3% and Pol iota inh 8.1%.
Screening COc1cccc(C2=NOC(C(=O)Nc3cccc(C(C)=O)c3)C2)c1OC (stereo unspecified) returned APE1 inh -1.6%, GLS inhibitor -2.0%, POLH inh -16.0%, POLB inh 22.6%, Pol kappa inh 9.0% and Pol iota inh 24.6%.
For Cc1ccc(-n2c3nc(=O)n(C)c(=O)c-3cc3ccccc32)cc1 the results were APE1 inh -4.5%, GLS inhibitor 4.4%, POLH inh 3.5%, POLB inh -12.5%, Pol kappa inh -2.0% and Pol iota inh 24.1%.
CC1=C(C(=O)OC(C)C)C(c2cccc([N+](=O)[O-])c2)n2c(cc(=O)[nH]c2=S)N1 (stereo unspecified) was read as APE1 inh -3.5%, GLS inhibitor 33.0%, POLH inh 0.6%, POLB inh 12.7%, Pol kappa inh -1.3% and Pol iota inh 16.8%.
Screening CCOc1cc2sc(N3CCC(C(=O)Nc4ccc(C)cc4)CC3)nc2cc1Br returned GLS inhibitor -8.1%, POLH inh -2.9%, POLB inh 34.3%, Pol kappa inh 4.7% and Pol iota inh -1.8%.
CCOC(=O)c1c(C)[nH]c(C)c1C(=O)COC(=O)c1ccc([N+](=O)[O-])s1 was read as APE1 inh -21.5%, GLS inhibitor 11.6%, POLH inh 22.4µM*, Pol kappa inh 79.4µM* and Pol iota inh 10µM*.

Screens deposited in PubChem by National Center for Advancing Translational Sciences (NCATS).
